LAP4 TOR yeast = yeast TOR pathway LAP4-GFP modulation | S. cerevisiae LAP4-GFP multiplex, flow cytometry GFP, 3 h; median GFP as percent of DMSO wells | GFP response vs DMSO, % at 10 µM | actives 0.34% (n = 320,000);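 active = GFP response vs DMSO above a set limit, about the screen mean plus 3 SD, cut at about 150% in these data; inconclusive = under 70 cell events counted for the yeast strain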
MEP2 TOR yeast = yeast TOR pathway MEP2-GFP modulation; S. cerevisiae MEP2-GFP strain, flow cytometry GFP, 3 h; 100% = DMSO control level; AID 2016; actives 0.51% (n = 330,000); GFP response vs DMSO, % at 10 µM;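 active = GFP response versus DMSO above a set limit, roughly screen mean plus 3 SD, cut at about 180% in these data; inconclusive = fewer than 70 cells counted for a yeast strain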;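 also: median GFP fluorescence of the barcode-gated MEP2-GFP cells per well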
RPL19A-GFP yeast = alters RPL19A-GFP fluorescence in TOR pathway yeast screen; S. cerevisiae RPL19A-GFP strain, flow cytometry, 3 h; stronger effect = lower value; percent response vs DMSO, % at 10 µM; actives 0.3% (n = 330,000); AID 2025;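 active = percent response vs DMSO below 50%; inconclusive = fewer than 70 events counted for the yeast strain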;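 also: median channel GFP fluorescence of the barcoded RPL19A-GFP strain; lower means less RPL19A-GFP as with rapamycin TOR inhibition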
VLA-4 inh = inhibition in a human VLA-4 binding assay; P13612; VLA-4 expressing cells, ligand binding flow cytometry; inhibition, % (about 7 µM as worked out from the volumes in the protocol); actives 0.2% (n = 330,000); AID 2557; in the data active = inhibition above about 50%
Target sequence (P13612 whole entry, looked up): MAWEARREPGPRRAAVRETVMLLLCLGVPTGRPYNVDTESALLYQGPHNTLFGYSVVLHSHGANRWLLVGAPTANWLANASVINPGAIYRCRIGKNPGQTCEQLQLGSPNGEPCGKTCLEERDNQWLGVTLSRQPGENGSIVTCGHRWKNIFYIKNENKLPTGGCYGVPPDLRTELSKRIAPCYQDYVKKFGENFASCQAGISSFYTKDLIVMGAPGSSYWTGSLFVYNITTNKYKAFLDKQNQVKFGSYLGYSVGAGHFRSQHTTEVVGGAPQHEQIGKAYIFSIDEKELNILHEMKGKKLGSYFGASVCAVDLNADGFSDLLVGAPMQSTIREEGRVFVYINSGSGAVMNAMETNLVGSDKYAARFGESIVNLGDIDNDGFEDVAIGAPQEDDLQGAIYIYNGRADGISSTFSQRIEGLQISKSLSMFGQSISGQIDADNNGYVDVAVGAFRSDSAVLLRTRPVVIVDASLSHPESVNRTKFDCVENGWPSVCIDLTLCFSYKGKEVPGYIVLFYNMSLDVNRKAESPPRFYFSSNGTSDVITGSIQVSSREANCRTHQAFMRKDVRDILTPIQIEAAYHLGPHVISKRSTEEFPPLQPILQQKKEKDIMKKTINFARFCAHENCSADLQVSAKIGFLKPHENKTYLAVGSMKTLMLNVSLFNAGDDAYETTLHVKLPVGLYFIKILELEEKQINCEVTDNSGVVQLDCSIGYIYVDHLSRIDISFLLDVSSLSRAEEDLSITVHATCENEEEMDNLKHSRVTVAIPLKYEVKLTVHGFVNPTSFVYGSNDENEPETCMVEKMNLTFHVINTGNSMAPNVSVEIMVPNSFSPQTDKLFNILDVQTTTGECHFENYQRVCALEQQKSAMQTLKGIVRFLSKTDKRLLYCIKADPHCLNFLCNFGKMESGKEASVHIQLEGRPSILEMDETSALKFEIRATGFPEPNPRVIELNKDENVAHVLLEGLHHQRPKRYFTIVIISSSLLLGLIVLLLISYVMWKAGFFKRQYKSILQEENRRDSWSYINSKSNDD
CIT2-GFP yeast = modulators of TOR pathway CIT2-GFP in S. cerevisiae | actives 0.065% (n = 320,000) | S. cerevisiae CIT2-GFP strain, flow cytometry, 3 h; 100 means same as DMSO wells | GFP response vs DMSO, % at 10 µM;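 active = GFP response relative to DMSO above a set limit, near the screen mean plus 3 SD, cut at about 150% in these data; inconclusive = Fewer than 70 cells measured for a yeast strain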;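 also: ratio of well median GFP fluorescence to mean of DMSO wells on the plate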
AGP1-GFP MLPCN = modulators of TOR pathway AGP1-GFP in S. cerevisiae; GFP response vs DMSO, % at 10 µM; actives 0.02% (n = 320,000); S. cerevisiae AGP1-GFP multiplex flow cytometry, 3 h; GFP as percent of DMSO wells;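 active = GFP response relative to DMSO above a set limit, near screen average plus 3 SD, cut at about 150% in these data; inconclusive = fewer than 70 cells counted for the yeast strain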;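 also: median GFP channel fluorescence of the gated AGP1 strain per well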
Hits are given with their value; [ ] = dose if it differs, or a comment. Hits are enriched below; roughly 1.1% of the tested compounds scored in any of these assays.

What do the screens show for `CCOc1cc(/C=C2/C(=N)N3C(=NC2=O)SN=C3S(C)(=O)=O)ccc1OS(=O)(=O)c1ccccc1`?
LAP4 TOR yeast: inactive; MEP2 TOR yeast: inactive; RPL19A-GFP yeast: 13.1[may fluoresce violet]; VLA-4 inh: inactive; CIT2-GFP yeast: inconclusive; AGP1-GFP MLPCN: inconclusive

What do the screens show for `O=C(Nc1ccc(Cl)c(Cl)c1)c1ccc(Cl)c(Cl)c1`?
LAP4 TOR yeast: inactive; MEP2 TOR yeast: inactive; RPL19A-GFP yeast: inactive; VLA-4 inh: inactive; CIT2-GFP yeast: inactive; AGP1-GFP MLPCN: inactive

How did Cc1ccc(C(=O)Nc2nc(-c3ccccn3)cs2)s1 do in these assays?
LAP4 TOR yeast: inactive; MEP2 TOR yeast: inactive; RPL19A-GFP yeast: inactive; VLA-4 inh: inactive; CIT2-GFP yeast: inactive; AGP1-GFP MLPCN: inactive

What do the screens show for `COCCNC(=O)c1ccc(Cl)c(Cl)c1`?
LAP4 TOR yeast: 214.7; MEP2 TOR yeast: 285.6; RPL19A-GFP yeast: inactive; VLA-4 inh: inactive; CIT2-GFP yeast: 183.0; AGP1-GFP MLPCN: inactive

Results for COc1cccc(CCN2CCC(CNS(=O)(=O)c3cc(-c4cc(C)no4)ccc3C)CC2)c1 ?
LAP4 TOR yeast: inactive; MEP2 TOR yeast: inactive; RPL19A-GFP yeast: 15.2[may fluoresce violet]; VLA-4 inh: inactive; CIT2-GFP yeast: inconclusive; AGP1-GFP MLPCN: inconclusive

How did O=C(NC1CCCC1)c1ccc(Cl)c(S(=O)(=O)N2CCOCC2)c1 do in these assays?
LAP4 TOR yeast: inactive; MEP2 TOR yeast: 636.1[may fluoresce violet]; RPL19A-GFP yeast: inactive; VLA-4 inh: inactive; CIT2-GFP yeast: inconclusive; AGP1-GFP MLPCN: inconclusive

Results for Cc1cccc(-c2nc(CS(=O)CC(=O)NCCc3ccc(Cl)cc3)c(C)o2)c1 (configuration not stated) ?
LAP4 TOR yeast: inactive; MEP2 TOR yeast: inactive; RPL19A-GFP yeast: inactive; VLA-4 inh: inactive; CIT2-GFP yeast: inactive; AGP1-GFP MLPCN: inactive

What do the screens show for `COc1ccc(CCNC(=O)c2cc3c(=O)n4ccccc4nc3n(CC3CCCO3)c2=N)cc1OC` (configuration not stated)?
LAP4 TOR yeast: inactive; MEP2 TOR yeast: inactive; RPL19A-GFP yeast: inactive; VLA-4 inh: inactive; CIT2-GFP yeast: inactive; AGP1-GFP MLPCN: inactive

What do the screens show for `COc1ccccc1C1Nc2ccccc2NC2=C1C(=O)CC(C)(C)C2` (configuration not stated)?
LAP4 TOR yeast: inactive; MEP2 TOR yeast: 627.4[may fluoresce violet]; RPL19A-GFP yeast: 37.5[may fluoresce violet]; VLA-4 inh: inactive; CIT2-GFP yeast: inconclusive; AGP1-GFP MLPCN: inconclusive

How did COC(=O)c1ccc(S(=O)(=O)N2CCOCC2)o1 do in these assays?
LAP4 TOR yeast: inactive; MEP2 TOR yeast: inactive; RPL19A-GFP yeast: inactive; VLA-4 inh: inactive; CIT2-GFP yeast: 159.0[may fluoresce green]; AGP1-GFP MLPCN: inactive

What do the screens show for `Fc1ccc(CNc2ncccn2)cc1`?
LAP4 TOR yeast: inactive; MEP2 TOR yeast: 189.9[may fluoresce violet]; RPL19A-GFP yeast: 29.7[may fluoresce violet]; VLA-4 inh: inactive; CIT2-GFP yeast: inconclusive; AGP1-GFP MLPCN: inconclusive

Results for CC1(c2ccc3ccccc3c2)NC(=O)N(CC(=O)N2CCCC(C(F)(F)F)C2)C1=O (configuration not stated) ?
LAP4 TOR yeast: inactive; MEP2 TOR yeast: inactive; RPL19A-GFP yeast: inactive; VLA-4 inh: inactive; CIT2-GFP yeast: inactive; AGP1-GFP MLPCN: inactive

How did Cc1c(NC(=O)Nc2c(Cl)cccc2Cl)c(=O)n(-c2ccccc2)n1C do in these assays?
LAP4 TOR yeast: inactive; MEP2 TOR yeast: inactive; RPL19A-GFP yeast: inactive; VLA-4 inh: inactive; CIT2-GFP yeast: inactive; AGP1-GFP MLPCN: inactive

What do the screens show for `CCN1/C(=C/c2ccc3cc(C)ccc3[n+]2CC)Sc2ccccc21`?
LAP4 TOR yeast: 605[may fluoresce green]; MEP2 TOR yeast: active[may fluoresce green]; RPL19A-GFP yeast: inactive; CIT2-GFP yeast: active[may fluoresce green]; AGP1-GFP MLPCN: 238[may fluoresce green]

How did C#CCOCCOCCOCCNc1nc(N2CCN(C(=O)CCCCCCCCCCNC(=O)[C@H]([C@@H](C)CC)n3cc(CCCCN=C(N)N)nn3)CC2)nc(N2CCN(C(=O)CCCCCCCCCCNC(=O)[C@H](CCCCN)n3cc(C[C@@H](C)CC)nn3)CC2)n1 do in these assays?
LAP4 TOR yeast: 187; MEP2 TOR yeast: inactive; RPL19A-GFP yeast: inactive; VLA-4 inh: inactive; CIT2-GFP yeast: inactive; AGP1-GFP MLPCN: inactive
